Bioassay records as filed in PubChem BioAssay.
This is a sample that favours compounds with a hit; in the whole collection about 0.41% have one here.
aGlu spleen mod – lysosomal alpha-glucosidase (human) modulation; P10253; human spleen homogenate, 4-MU-alpha-glucoside fluorescence; Potency, µM (doses to about 79.9 µM), inactives show at the top dose activity change, negative = inhibition, hits mostly inhibitors; 0.006% of 240,000 active;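 further: potency means the concentration at half of the fitted maximal effect; 0% = enzyme with vehicle and -100% = no enzyme basal signal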
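Compounds were titrated against alpha-glucosidase in spleen homogenate at pH 5.0, with 1 mM 4-methylumbelliferyl substrate for 40 min at 37 C. Reactions were quenched with pH 10 NaOH/glycine and fluorescence measured.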
GAA glycogen mod – alters human alpha-glucosidase cleavage of glycogen; P10253; recombinant GAA, glycogen substrate, Amplex Red glucose oxidase fluorescence; Potency, µM (top dose mostly 76.4 µM), without a hit: at the highest dose activity change, negative = inhibition, usual class: inhibitors; 0.38% of 300,000 active;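 further: potency means the concentration at half of the fitted maximal effect; 0% = full enzyme reaction and -100% = no-enzyme basal signal; the screen sought inhibitors and activators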
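Recombinant enzyme (4 nM final) with compounds titrated up to 77 uM and bovine liver glycogen (30 ug) in citrate pH 5.0, 0.01% Tween-20, 37 C 40 min. Released glucose detected by Amplex Red/glucose oxidase (Ex 573/Em 610); AC50 from Hill fits.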
N370S GC – inhibits or activates N370S mutant glucocerebrosidase. P04062. N370S GC spleen homogenate, 4MU-glucoside fluorescence. 0.092% of 330,000 active. Potency, µM (series often up to 59.4 µM), inactives show top-dose activity change, negative = inhibition, actives largely listed as inhibitors;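 further: potency means the concentration at half of the fitted maximal effect; 0% = full enzyme activity and -100% = no enzyme basal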
GLA inh pH 4.5 – blocks human alpha-galactosidase A at pH 4.5; P06280; purified enzyme, 4-MU-alpha-Gal fluorescence, pH 4.5; activity change, negative = inhibition, % at 105 µM; 230,000 tested, under 10 active; AID 1467;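 further: 0% = full activity with enzyme and -100% = basal without enzyme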
GAA inhib – alpha-glucosidase (human) inhibition. 0.005% of 200,000 active. Potency, µM (top dose mostly 76.9 µM), inactives show at the top dose activity change, negative = inhibition, usual class: inhibitors. P10253. purified human GAA, 4-MU-alpha-glucoside fluorescence. AID 1466;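 further: potency means the concentration at half of the fitted maximal effect; plate controls were uninhibited enzyme wells for no effect and no-enzyme background for full effect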
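Fluorescence at Ex 365/Em 440 nm from 4-methylumbelliferone reported enzyme activity after 20 min at room temperature. Reactions used 4 nM enzyme and 400 uM substrate at pH 5.0; curves fitted with the Hill equation.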
GLA spleen mod – alpha-galactosidase A (human) modulation; P06280; human spleen homogenate, 4MU-alpha-Gal fluorescence, 40 min; Potency, µM (doses to about 80 µM), for the others: at the top dose activity change, negative = inhibition, usual class: inhibitors; 0.008% of 240,000 active; AID 2107;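 further: potency means the concentration at half of the fitted maximal effect; 0% = enzyme with vehicle and -100% = no enzyme basal signal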
Target sequence (P06280 32-429 limits assumed): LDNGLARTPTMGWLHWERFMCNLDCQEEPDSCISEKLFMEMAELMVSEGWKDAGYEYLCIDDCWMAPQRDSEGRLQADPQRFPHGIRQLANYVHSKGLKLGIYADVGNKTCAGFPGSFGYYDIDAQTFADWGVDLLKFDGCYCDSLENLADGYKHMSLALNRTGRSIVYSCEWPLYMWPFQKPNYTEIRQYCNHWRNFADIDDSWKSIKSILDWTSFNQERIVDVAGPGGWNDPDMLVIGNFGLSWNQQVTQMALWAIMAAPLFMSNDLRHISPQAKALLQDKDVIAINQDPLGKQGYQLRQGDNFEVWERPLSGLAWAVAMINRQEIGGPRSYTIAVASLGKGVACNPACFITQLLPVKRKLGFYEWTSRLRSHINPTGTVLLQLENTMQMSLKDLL
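qHTS titration in buffer at pH 5.0. Alpha-galactosidase activity in spleen homogenate was measured via 4-methylumbelliferone release from 1 mM fluorogenic substrate after 40 min at 37C and a pH 10 stop. AC50 came from Hill fits of control-normalized data.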
An asterisk follows results filed as active; [ ] = another dose, or the depositor's remark. The call rests on the fitted dose curve; in most records, active means well fitted curve in the direction sought with a large enough effect; inconclusive means small, poorly fitted or top-dose-only effect, or another doubt; inactive means no such curve, though single readings can be large; an effect the other way counts as inactive or inconclusive.

Results for COc1ccccc1CNc1nc(-c2cccnc2)nc2ccccc12 ?
aGlu spleen mod: -3.5%; N370S GC: inconclusive; GLA spleen mod: -9.1%

Results for COc1ccc(CNc2nc(-c3cccnc3)nc3ccccc23)c(OC)c1 ?
aGlu spleen mod: 1.6%; N370S GC: 11.2µM*; GLA spleen mod: -24.8%

What do the screens show for `O=c1ccc2c(OCCCCOc3ccccc3)c3ccoc3cc2o1`?
aGlu spleen mod: -3.0%; N370S GC: inconclusive; GLA spleen mod: 18.1%

What do the screens show for `CC(=O)CC(=O)Nc1ccccc1`?
aGlu spleen mod: 6.2%; N370S GC: 2.8%; GLA spleen mod: -6.0%

What do the screens show for `COCCCNC(=O)c1sc2nc(C)c(C(=O)Nc3ccc(C)cc3C)c(-c3ccccc3Cl)c2c1N`?
GAA glycogen mod: -10.8%[76.3 µM]

What do the screens show for `Nc1ccc(Nc2ccccc2)c(Cl)c1`?
aGlu spleen mod: -5.5%; GAA glycogen mod: 35.5µM*; N370S GC: -23.4%; GLA inh pH 4.5: -2.9; GAA inhib: 0.2%; GLA spleen mod: -2.5%

How did CC(C)(C)c1ccc(OCC(=O)NCC2(N3CCOCC3)CCCCC2)cc1 do in these assays?
GAA glycogen mod: 7.7%[76.3 µM]

What do the screens show for `COCCCNC(=S)NNC(=S)Nc1ccc(OC)cc1`?
aGlu spleen mod: 0.9%; GAA glycogen mod: 4.47µM*; N370S GC: 1.1%; GLA inh pH 4.5: 1.2; GLA spleen mod: 2.2%

What do the screens show for `CC1=C(c2ccc(C(C)C)cc2)S(=O)(=O)NC1=NCc1ccc(OC(C)C)cc1`?
GAA glycogen mod: 2.2%[76.3 µM]

How did C#CCOCCOCCOCCNc1nc(N2CCN(C(=O)CCCCCCCCCCNC(=O)[C@H](CCCCN)n3cc(C[C@@H](C)CC)nn3)CC2)nc(N2CCN(C(=O)CCCCCCCCCCNC(=O)[C@@H]([C@H](C)O)n3cc(C)nn3)CC2)n1 do in these assays?
N370S GC: 11.2µM*

How did C(=N\N1CCN(C2c3ccccc3-c3ccccc32)CC1)/c1cccnc1 do in these assays?
aGlu spleen mod: -8.5%; GAA glycogen mod: -19.8%; GLA inh pH 4.5: -2.4; GAA inhib: -5.5%; GLA spleen mod: -7.1%

What do the screens show for `O=C(O)c1ccc(N=C2SCC(=O)N2Cc2ccccc2)cc1`?
aGlu spleen mod: 4.4%; GAA glycogen mod: 14.1%; N370S GC: -8.7%; GLA inh pH 4.5: 1.0; GAA inhib: 11.9%; GLA spleen mod: -1.1%

How did COC(=O)[C@H]1C2CC3c4[nH]c5ccccc5c4CCN3CC2CC[C@@H]1O (stereo partly drawn) do in these assays?
aGlu spleen mod: 4.4%; N370S GC: -4.4%; GLA spleen mod: -6.4%

What do the screens show for `CCOC(=O)C1=C(c2ccccc2)NC(N)=NC1c1ccc(OCc2ccc(Cl)cc2)c(OC)c1` (stereo not drawn)?
aGlu spleen mod: 1.9%; GAA glycogen mod: -5.0%; N370S GC: 22.4µM*; GLA inh pH 4.5: -14.1; GLA spleen mod: -17.4%

Results for O=S1(=O)CC(O)C(NCc2ccco2)C1 (stereo not drawn) ?
aGlu spleen mod: 10.5%; GAA glycogen mod: 8.4%; N370S GC: 5.1%; GLA inh pH 4.5: -0.2; GAA inhib: 1.5%; GLA spleen mod: 3.3%

How did CC(=O)c1ccc2c3c(ccc(O)c13)CC2 do in these assays?
aGlu spleen mod: 1.2%; GAA glycogen mod: 31.4µM*; N370S GC: 5.6%; GLA inh pH 4.5: -0.3; GAA inhib: 4.0%; GLA spleen mod: -1.1%

Results for Fc1ccc(-c2nc3ccccn3c2NCc2ccc3c(c2)OCO3)cc1 ?
aGlu spleen mod: 1.0%; GAA glycogen mod: inconclusive; N370S GC: inconclusive; GLA inh pH 4.5: -0.2; GAA inhib: 2.4%; GLA spleen mod: -2.5%

Results for CC(C)C[C@H](NC(=O)[C@@H]1CCC(=O)N1)C(=O)N[C@@H](Cc1ccc(O)cc1)C(=O)N[C@@H](CCC(=O)O)C(=O)N[C@@H](CC(N)=O)C(=O)N[C@@H](CCCCN)C(=O)N1CCC[C@H]1C(=O)N[C@@H](CCCN=C(N)N)C(=O)N[C@@H](CCCN=C(N)N)C(=O)N1CCC[C@H]1C(=O)N[C@@H](Cc1ccc(O)cc1)C(=O)O ?
aGlu spleen mod: 2.3%; N370S GC: 1.6%; GLA spleen mod: -0.6%

What do the screens show for `Cc1ccc(S(=O)(=O)NNc2nc3ccccc3nc2C(F)(F)F)cc1`?
aGlu spleen mod: 8.8%; GAA glycogen mod: 28.2µM*; N370S GC: 8.4%; GLA inh pH 4.5: 1.1; GAA inhib: -11.3%; GLA spleen mod: 14.1%

What do the screens show for `C=CC[n+]1c(-c2ccc(OC)c(OC)c2)csc1NNC(=O)Nc1ccccc1`?
aGlu spleen mod: 4.5%; GAA glycogen mod: 31.6µM*; N370S GC: -2.7%; GLA inh pH 4.5: 0.4; GAA inhib: -4.1%; GLA spleen mod: 4.6%

How did Cc1ccc(CNc2ncc(-c3ccc4c(c3)OCO4)n2C)cc1 do in these assays?
aGlu spleen mod: -4.5%; GAA glycogen mod: 19.8µM*; N370S GC: 1.3%; GLA inh pH 4.5: -9.4; GAA inhib: -2.8%; GLA spleen mod: -5.1%

Results for CC(=O)Nc1ccc(N/C=C/C(=O)c2ccco2)cc1 ?
aGlu spleen mod: -2.7%; GAA glycogen mod: -6.9%; N370S GC: 12.6%; GLA inh pH 4.5: -2.9; GAA inhib: -6.0%; GLA spleen mod: -1.6%

Results for O=[N+]([O-])c1cc(-c2nc(-c3ccccc3)no2)ccc1N1CCOCC1 ?
GAA glycogen mod: 11.1%[76.3 µM]

How did CCN(CC)c1ccc(NC(=O)CSc2nnc(C)c(=O)[nH]2)cc1 do in these assays?
GAA glycogen mod: 25.1µM*

What do the screens show for `O=C(N/N=C1/C[C@@H](O)[C@@H](O)[C@@H]2[C@@H]3C(=O)N(c4cccc(Oc5ccccc5)c4)C(=O)[C@H]3CC[C@@H]12)OCc1ccccc1`?
aGlu spleen mod: -0.1%[17.4 µM]; N370S GC: -4.6%[12.8 µM]; GLA spleen mod: 1.1%[17.5 µM]

Results for CC1CCC/C(=N/Nc2ccc([N+](=O)[O-])cc2[N+](=O)[O-])C1 (stereo not drawn) ?
aGlu spleen mod: 1.8%; GAA glycogen mod: 15.7µM*; N370S GC: -2.6%; GLA inh pH 4.5: -17.5; GAA inhib: -11.6%; GLA spleen mod: 6.9%

Results for COc1ccccc1-c1nnc2n1N=C(c1ccc(O)c(O)c1)CS2 ?
aGlu spleen mod: -1.2%; GAA glycogen mod: 11.2µM*; N370S GC: -5.9%; GLA inh pH 4.5: -3.0; GAA inhib: -7.3%; GLA spleen mod: -1.4%

How did O=C(Nc1cc(S(=O)(=O)N2CCOCC2)ccc1N1CCCC1)c1cc(=O)[nH]c2ccccc12 do in these assays?
aGlu spleen mod: 10µM*; GAA glycogen mod: inconclusive; N370S GC: 16.4%; GLA inh pH 4.5: 11.7; GLA spleen mod: -4.0%
